This passage reports growth results from PubChem BioAssay (NCI).

This is part of a sample that, as a whole, favours compounds with a hit. Of some 83,000 tested, about 20% had one in any assay.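 Assay: single dose, 48 h. Readout: percent growth (0 = no net growth; negative = cell death). Active: <10.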 Unmarked numbers belong to inactive results. Active and inactive are the calls of the source.

Test systems include NCI-H23 lung; NCI-H226 lung; NCI-H322M lung; HOP-62 NSCLC; NCI-H460 lung; HOP-92 NSCLC; NCI-H522 lung; A549/ATCC NSCLC; 786-0 renal; COLO 205 colon; DU-145 prostate; K-562 leukemia; MALME-3M melanoma; MDA-MB-231 breast; SF-268 CNS; SF-295 CNS; SF-539 CNS; UACC-257 melanoma; M14 melanoma.
Test in all cases: NCI-60 one-dose screen, 48 h (100 = growth as untreated, 0 = no growth, -100 = all killed)
Holding throughout (conditions): 10 µM unless noted

As to `Clc1cc(Cl)cc(N2N=C(c3cccc(Nc4ccncc4)c3)CC2c2ccc3c(c2)OCO3)c1` (configuration not stated), the growth in the experiment with NCI-H23 lung was 80.1%; with NCI-H226 lung, 83.9%; in the experiment with NCI-H322M lung it was 68.3%; with HOP-62 NSCLC, -31.2% (active); with NCI-H460 lung, -90.2% (active); in the experiment on HOP-92 NSCLC, 57.9%. Besides, the growth in the experiment with NCI-H522 lung was -5.89% (active); in the experiment with A549/ATCC NSCLC, 15.2%; with 786-0 renal it was 91.7%; with COLO 205 colon, -47.5% (active); in the experiment on DU-145 prostate, 28.9%; with K-562 leukemia, 3.33% (active). Also, the growth in the experiment on MALME-3M melanoma was -40.2% (active); in the experiment with MDA-MB-231 breast it was 33.1%; with SF-268 CNS, 72.1%; in the experiment on SF-295 CNS, 40.7%; in the experiment with SF-539 CNS, 83.3%; with UACC-257 melanoma it was 51.2%. The growth in the experiment with M14 melanoma was 85.3%.

Consider `COc1ccc(-c2nc(N/N=C/c3ccco3)nc(N3CCOCC3)c2C#N)cc1`, for which the growth in the experiment with NCI-H23 lung is 81%; in the experiment on NCI-H226 lung, 84.8%; in the experiment on NCI-H322M lung, 87.1%; with HOP-62 NSCLC, 68.1%; in the experiment with NCI-H460 lung, 66.4%; with HOP-92 NSCLC, 49.2%. Besides, the growth is 76.9% in the experiment with NCI-H522 lung; 81.9% in the experiment on A549/ATCC NSCLC; 54.7% in the experiment on 786-0 renal; 85.7% in the experiment on COLO 205 colon; 93.2% in the experiment with DU-145 prostate; 87.6% with K-562 leukemia. Moreover, the growth in the experiment on MALME-3M melanoma was 59.5%; with MDA-MB-231 breast, 86.1%; in the experiment with SF-268 CNS, 80.1%; in the experiment with SF-295 CNS, 90.1%; in the experiment on SF-539 CNS it was 74.2%; in the experiment with UACC-257 melanoma it was 94.8%. Besides, the growth in the experiment on M14 melanoma was 85.3%.

`CCOC(=O)C1CC(=O)c2cc(OC)c(OC)cc2C1` (configuration not stated): the growth with NCI-H23 lung was 101%; in the experiment with NCI-H226 lung it was 92.6%; in the experiment on NCI-H322M lung it was 123%; with HOP-62 NSCLC, 96%; in the experiment with NCI-H460 lung, 110%; in the experiment on HOP-92 NSCLC, 84%. Moreover, the growth in the experiment with NCI-H522 lung was 84.9%; in the experiment with A549/ATCC NSCLC it was 100%; with 786-0 renal, 96.2%; in the experiment with COLO 205 colon, 127%; in the experiment with DU-145 prostate, 111%; with K-562 leukemia, 88%. In addition, the growth was 132% with MALME-3M melanoma; 110% with MDA-MB-231 breast; 102% with SF-268 CNS; 98.1% with SF-295 CNS; 100% with SF-539 CNS; 87.7% with UACC-257 melanoma. In addition, in the experiment on M14 melanoma, the growth was 87.8%.

`Cn1c(COC(=O)NCCN2CCOCC2)nc2c(N3CCOCC3)nc(-c3ccccc3)nc21`: the growth in the experiment with NCI-H23 lung is -48.2% (active); in the experiment with NCI-H226 lung it was -65% (active); with NCI-H322M lung it was 69%; in the experiment on HOP-62 NSCLC it was 23.2%; with NCI-H460 lung it was 1.27% (active); with HOP-92 NSCLC, -62.8% (active). The growth in the experiment on NCI-H522 lung is -44.6% (active); in the experiment with A549/ATCC NSCLC, 30.7%; with 786-0 renal, -83.9% (active); in the experiment on COLO 205 colon, -45.7% (active); with DU-145 prostate, -81.6% (active); in the experiment on K-562 leukemia, 0.451% (active). The growth is -91.9% (active) with MALME-3M melanoma; -88.9% (active) in the experiment on MDA-MB-231 breast; -36.8% (active) with SF-268 CNS; 57% in the experiment with SF-295 CNS; -98.7% (active) in the experiment on SF-539 CNS; -46.6% (active) with UACC-257 melanoma. Moreover, in the experiment with M14 melanoma, the growth is -75.9% (active).

`CC1=NNC(=O)C1CCC(=O)N/N=C(\C)c1ccc2ccccc2c1` (configuration not stated): the growth with NCI-H23 lung was 104%; with NCI-H226 lung it was 99.6%; in the experiment on NCI-H322M lung, 122%; in the experiment with HOP-62 NSCLC, 115%; with NCI-H460 lung it was 108%; with HOP-92 NSCLC it was 94.4%. For the same compound, the growth in the experiment on NCI-H522 lung is 96.1%; with A549/ATCC NSCLC it was 95.3%; in the experiment with 786-0 renal it was 103%; in the experiment on COLO 205 colon, 167%; in the experiment with DU-145 prostate, 102%; in the experiment with K-562 leukemia, 97.6%. Besides, the growth in the experiment with MALME-3M melanoma is 120%; with MDA-MB-231 breast, 111%; in the experiment on SF-268 CNS, 98.9%; in the experiment on SF-295 CNS it was 323%; in the experiment with SF-539 CNS it was 94.8%; with UACC-257 melanoma, 99.9%. For the same compound, the growth in the experiment with M14 melanoma is 113%.

As to `O=C(Nc1nc2ccc(C(=O)N3CCN(c4ccc(Cl)c(Cl)c4)CC3)cc2s1)c1ccc(NCCc2ccccc2)c([N+](=O)[O-])c1`, the growth in the experiment with NCI-H23 lung was 93.3%; in the experiment on NCI-H226 lung it was 87.8%; in the experiment with NCI-H322M lung, 95.5%; in the experiment with HOP-62 NSCLC, 96.6%; with NCI-H460 lung, 110%; in the experiment on HOP-92 NSCLC, 91.7%. In addition, the growth is 75.9% with NCI-H522 lung; 97.9% in the experiment on A549/ATCC NSCLC; 107% in the experiment with 786-0 renal; 108% in the experiment with COLO 205 colon; 101% in the experiment with DU-145 prostate; 84.2% in the experiment with K-562 leukemia. Also, the growth with MALME-3M melanoma was 86.8%; in the experiment on MDA-MB-231 breast it was 86.2%; in the experiment with SF-268 CNS, 97%; in the experiment on SF-295 CNS, 96.4%; with SF-539 CNS it was 101%; in the experiment on UACC-257 melanoma, 99.4%. Besides, in the experiment with M14 melanoma, the growth is 98.5%.

Consider `CCOC(=O)c1cnc2c(cnn2CC)c1NN=C(C)C`, for which the growth with NCI-H23 lung was 96.5%; in the experiment with NCI-H226 lung, 86.6%; in the experiment with NCI-H322M lung, 94.6%; in the experiment with HOP-62 NSCLC it was 76.6%; in the experiment on NCI-H460 lung, 106%; with HOP-92 NSCLC it was 73.9%. In addition, the growth in the experiment with NCI-H522 lung is 74.4%; with A549/ATCC NSCLC, 96.2%; with 786-0 renal it was 86.5%; with COLO 205 colon, 113%; with DU-145 prostate, 100%; in the experiment with K-562 leukemia it was 62.9%. In addition, the growth in the experiment on MALME-3M melanoma is 99.7%; in the experiment on MDA-MB-231 breast it was 91.6%; in the experiment with SF-268 CNS, 92.4%; in the experiment with SF-295 CNS it was 96.1%; in the experiment with SF-539 CNS it was 94.8%; in the experiment with UACC-257 melanoma, 113%. For the same compound, in the experiment with M14 melanoma, the growth is 106%.

As to `COc1cc(NCC(C)(O)CN(CC(C)C)CC(C)C)c2nc(C)ccc2c1` (configuration not stated), the growth with NCI-H23 lung was 79.7%; in the experiment with NCI-H226 lung, 74.1%; with NCI-H322M lung, 89.3%; with HOP-62 NSCLC, 92.5%; in the experiment with NCI-H460 lung, 101%; with HOP-92 NSCLC, 79.8%. Besides, the growth in the experiment with NCI-H522 lung was 77.6%; in the experiment on A549/ATCC NSCLC, 91%; in the experiment with 786-0 renal, 86.6%; in the experiment on COLO 205 colon, 79.5%; with DU-145 prostate, 110%; with K-562 leukemia it was 67.4%. Besides, the growth with MALME-3M melanoma was 94%; with MDA-MB-231 breast it was 69.5%; with SF-268 CNS, 93.7%; in the experiment with SF-295 CNS, 83.3%; with SF-539 CNS it was 96.1%; with UACC-257 melanoma, 93.1%. In addition, the growth in the experiment on M14 melanoma was 91.5%.
